# Changes are numbered by the printed parent chain.
# Legend:
# Assay in all cases: yeast three-hybrid, YBZ-1, SC-Leu-His + 0.5 mM 3-AT, 4 days
# Conditions in all cases: tags: N-Gal4 AD-HA kept; label: inside an RPR1-promoter hybrid RNA with tandem MS2 sites; ssRNA
# PUM1 PUF domain R6-KWQ = biological target: T1, PUM1 PUF domain R6-KWQ (Homo sapiens, UniProt Q14671 828-1176, N1043K;Y1044W)
# T1 sequence: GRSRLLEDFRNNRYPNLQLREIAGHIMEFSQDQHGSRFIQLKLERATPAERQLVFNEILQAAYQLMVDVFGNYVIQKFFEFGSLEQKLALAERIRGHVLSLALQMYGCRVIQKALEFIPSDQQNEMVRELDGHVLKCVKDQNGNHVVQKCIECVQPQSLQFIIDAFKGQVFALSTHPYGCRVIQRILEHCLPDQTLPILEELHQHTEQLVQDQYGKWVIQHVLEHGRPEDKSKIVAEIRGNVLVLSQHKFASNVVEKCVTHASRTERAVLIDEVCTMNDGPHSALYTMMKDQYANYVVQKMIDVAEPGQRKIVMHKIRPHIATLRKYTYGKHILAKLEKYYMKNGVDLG
# Outline: (§1)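 The interaction score is the log change in variant frequency from input to selection. Scores were computed in log2 with a pseudocount of 1 for absent variants, using Illumina sequencing of PCR-amplified repeat regions. The input came from four days on SC-Leu and the selection from four days on SC-Leu-His + 0.5 mM 3-AT. The cells were strain YBZ-1 (LexA–MS2 coat fusion, HIS3 reporter) co-expressing Pumilio-1 PUF domain libraries and matching RNA elements from a centromeric plasmid.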
# PUM1 PUF domain R1-KIL = PUM1 PUF domain R1-KIL (Homo sapiens, UniProt Q14671 828-1176, S863K;R864I;Q867L)
# Outline: as §1
# PUM1 PUF domain R7-LTL = PUM1 PUF domain R7-LTL (Homo sapiens, UniProt Q14671 828-1176, S1079L;N1080T;E1083L)
# Outline: as §1
# PUM1 PUF domain R5-RQG = PUM1 PUF domain R5-RQG (Homo sapiens, UniProt Q14671 828-1176, C1007R;R1008Q;Q1011G)
# Outline: as §1
# PUM1 PUF domain R3-TRR = PUM1 PUF domain R3-TRR (Homo sapiens, UniProt Q14671 828-1176, C935T;Q939R)
# Outline: as §1
# PUM1 PUF domain R5-RCC = PUM1 PUF domain R5-RCC (Homo sapiens, UniProt Q14671 828-1176, C1007R;R1008C;Q1011C)
# Outline: as §1
# PUM1 PUF domain R8-RWI = PUM1 PUF domain R8-RWI (Homo sapiens, UniProt Q14671 828-1176, N1122R;Y1123W;Q1126I)
# Outline: as §1
# PUM1 PUF domain R6-HHS = biological target: T2, PUM1 PUF domain R6-HHS (Homo sapiens, UniProt Q14671 828-1176, N1043H;Y1044H;Q1047S)
# T2 sequence: T1 sequence with K216H, W217H, Q220S
# Outline: as §1
# PUM1 PUF domain R6-NFW = biological target: T3, PUM1 PUF domain R6-NFW (Homo sapiens, UniProt Q14671 828-1176, Y1044F;Q1047W)
# T3 sequence: T1 sequence with K216N, W217F, Q220W
# Outline: as §1
# PUM1 PUF domain R3-GFW = PUM1 PUF domain R3-GFW (Homo sapiens, UniProt Q14671 828-1176, C935G;R936F;Q939W)
# Outline: as §1
# PUM1 PUF domain R8-HYN = PUM1 PUF domain R8-HYN (Homo sapiens, UniProt Q14671 828-1176, N1122H;Q1126N)
# Outline: as §1
# PUM1 PUF domain R4-SNG = PUM1 PUF domain R4-SNG (Homo sapiens, UniProt Q14671 828-1176, N971S;H972N;Q975G)
# Outline: as §1
# PUM1 PUF domain R4-TPS = PUM1 PUF domain R4-TPS (Homo sapiens, UniProt Q14671 828-1176, N971T;H972P;Q975S)
# Outline: as §1
# PUM1 PUF domain R3-SHA = PUM1 PUF domain R3-SHA (Homo sapiens, UniProt Q14671 828-1176, C935S;R936H;Q939A)
# Outline: as §1
# PUM1 PUF domain R4-WSC = PUM1 PUF domain R4-WSC (Homo sapiens, UniProt Q14671 828-1176, N971W;H972S;Q975C)
# Outline: as §1
# PUM1 PUF domain R4-EHL = PUM1 PUF domain R4-EHL (Homo sapiens, UniProt Q14671 828-1176, N971E;Q975L)
# Outline: as §1
# PUM1 PUF domain R6-LWC = biological target: T4, PUM1 PUF domain R6-LWC (Homo sapiens, UniProt Q14671 828-1176, N1043L;Y1044W;Q1047C)
# T4 sequence: T1 sequence with K216L, Q220C
# Outline: as §1
# PUM1 PUF domain R3-TFW = PUM1 PUF domain R3-TFW (Homo sapiens, UniProt Q14671 828-1176, C935T;R936F;Q939W)
# Outline: as §1
# PUM1 PUF domain R6-GFC = biological target: T5, PUM1 PUF domain R6-GFC (Homo sapiens, UniProt Q14671 828-1176, N1043G;Y1044F;Q1047C)
# T5 sequence: T1 sequence with K216G, W217F, Q220C
# Outline: as §1
# PUM1 PUF domain R4-DYA = PUM1 PUF domain R4-DYA (Homo sapiens, UniProt Q14671 828-1176, N971D;H972Y;Q975A)
# Outline: as §1
sequence,measurement,setting,value
GGCUAGAACUAGUGGAUCCCCCGGCGCCCGGCGGCUCGAGCCCGGGUAAGUGCAAAUAGUCUGCAUGCCGCCGGGCGCCAUGCCUGCAGGUCGACUCUAGAAAACAUG,binding signal,PUM1 PUF domain R6-KWQ,5.25 log2 enrichment (interaction score)
GGCUAGAACUAGUGGAUCCCCCGGCGCCCGGCGGCUCGAGCCCGGGUAAGUGUAAAUCGUCUGCAUGCCGCCGGGCGCCAUGCCUGCAGGUCGACUCUAGAAAACAUG,binding signal,PUM1 PUF domain R1-KIL,2.59 log2 enrichment (interaction score)
GGCUAGAACUAGUGGAUCCCCCGGCGCCCGGCGGCUCGAGCCCGGGUAAGUUUAAAUAGUCUGCAUGCCGCCGGGCGCCAUGCCUGCAGGUCGACUCUAGAAAACAUG,binding signal,PUM1 PUF domain R7-LTL,4.96 log2 enrichment (interaction score)
GGCUAGAACUAGUGGAUCCCCCGGCGCCCGGCGGCUCGAGCCCGGGUAAGUGUUAAUAGUCUGCAUGCCGCCGGGCGCCAUGCCUGCAGGUCGACUCUAGAAAACAUG,binding signal,PUM1 PUF domain R5-RQG,5 log2 enrichment (interaction score)
GGCUAGAACUAGUGGAUCCCCCGGCGCCCGGCGGCUCGAGCCCGGGUAAGUGUAAGUAGUCUGCAUGCCGCCGGGCGCCAUGCCUGCAGGUCGACUCUAGAAAACAUG,binding signal,PUM1 PUF domain R3-TRR,1.75 log2 enrichment (interaction score)
GGCUAGAACUAGUGGAUCCCCCGGCGCCCGGCGGCUCGAGCCCGGGUAAGUGUAAUUAGUCUGCAUGCCGCCGGGCGCCAUGCCUGCAGGUCGACUCUAGAAAACAUG,binding signal,PUM1 PUF domain R3-TRR,3.68 log2 enrichment (interaction score)
GGCUAGAACUAGUGGAUCCCCCGGCGCCCGGCGGCUCGAGCCCGGGUAAGUGUCAAUAGUCUGCAUGCCGCCGGGCGCCAUGCCUGCAGGUCGACUCUAGAAAACAUG,binding signal,PUM1 PUF domain R5-RCC,4.34 log2 enrichment (interaction score)
same,binding signal,PUM1 PUF domain R5-RQG,5.03 log2 enrichment (interaction score)
GGCUAGAACUAGUGGAUCCCCCGGCGCCCGGCGGCUCGAGCCCGGGUAAGCGUAAAUAGUCUGCAUGCCGCCGGGCGCCAUGCCUGCAGGUCGACUCUAGAAAACAUG,binding signal,PUM1 PUF domain R8-RWI,5.86 log2 enrichment (interaction score)
GGCUAGAACUAGUGGAUCCCCCGGCGCCCGGCGGCUCGAGCCCGGGUAAGUGUGAAUAGUCUGCAUGCCGCCGGGCGCCAUGCCUGCAGGUCGACUCUAGAAAACAUG,binding signal,PUM1 PUF domain R5-RQG,0.9 log2 enrichment (interaction score)
GGCUAGAACUAGUGGAUCCCCCGGCGCCCGGCGGCUCGAGCCCGGGUAAGUGUAAAUAGUCUGCAUGCCGCCGGGCGCCAUGCCUGCAGGUCGACUCUAGAAAACAUG,binding signal,PUM1 PUF domain R6-HHS,4.38 log2 enrichment (interaction score)
same,binding signal,PUM1 PUF domain R6-NFW,2.25 log2 enrichment (interaction score)
same,binding signal,PUM1 PUF domain R3-GFW,5.77 log2 enrichment (interaction score)
same,binding signal,PUM1 PUF domain R8-HYN,2.92 log2 enrichment (interaction score)
same,binding signal,PUM1 PUF domain R4-SNG,1.17 log2 enrichment (interaction score)
same,binding signal,PUM1 PUF domain R4-TPS,3 log2 enrichment (interaction score)
same,binding signal,PUM1 PUF domain R5-RQG,0.8 log2 enrichment (interaction score)
same,binding signal,PUM1 PUF domain R3-TRR,1.03 log2 enrichment (interaction score)
same,binding signal,PUM1 PUF domain R3-SHA,4.29 log2 enrichment (interaction score)
same,binding signal,PUM1 PUF domain R4-WSC,2.87 log2 enrichment (interaction score)
same,binding signal,PUM1 PUF domain R4-EHL,3.16 log2 enrichment (interaction score)
same,binding signal,PUM1 PUF domain R6-KWQ,2.54 log2 enrichment (interaction score)
same,binding signal,PUM1 PUF domain R6-LWC,5.46 log2 enrichment (interaction score)
same,binding signal,PUM1 PUF domain R3-TFW,4.12 log2 enrichment (interaction score)
same,binding signal,PUM1 PUF domain R6-GFC,2.74 log2 enrichment (interaction score)
GGCUAGAACUAGUGGAUCCCCCGGCGCCCGGCGGCUCGAGCCCGGGUAAGUGAAAAUAGUCUGCAUGCCGCCGGGCGCCAUGCCUGCAGGUCGACUCUAGAAAACAUG,binding signal,PUM1 PUF domain R6-KWQ,2.19 log2 enrichment (interaction score)
GGCUAGAACUAGUGGAUCCCCCGGCGCCCGGCGGCUCGAGCCCGGGUAAGUGUACAUAGUCUGCAUGCCGCCGGGCGCCAUGCCUGCAGGUCGACUCUAGAAAACAUG,binding signal,PUM1 PUF domain R4-TPS,4.18 log2 enrichment (interaction score)
same,binding signal,PUM1 PUF domain R4-WSC,2.22 log2 enrichment (interaction score)
same,binding signal,PUM1 PUF domain R4-EHL,1.89 log2 enrichment (interaction score)
GGCUAGAACUAGUGGAUCCCCCGGCGCCCGGCGGCUCGAGCCCGGGUAAGUGUAUAUAGUCUGCAUGCCGCCGGGCGCCAUGCCUGCAGGUCGACUCUAGAAAACAUG,binding signal,PUM1 PUF domain R4-SNG,3.22 log2 enrichment (interaction score)
same,binding signal,PUM1 PUF domain R4-DYA,7.28 log2 enrichment (interaction score)
same,binding signal,PUM1 PUF domain R4-WSC,4.12 log2 enrichment (interaction score)
GGCUAGAACUAGUGGAUCCCCCGGCGCCCGGCGGCUCGAGCCCGGGUAAGUGUAACUAGUCUGCAUGCCGCCGGGCGCCAUGCCUGCAGGUCGACUCUAGAAAACAUG,binding signal,PUM1 PUF domain R3-TRR,5.18 log2 enrichment (interaction score)
